Most compounds without a hit are left out; they make up all but 19% or so of the library.
Giardia kill = Small Molecules that selectively kill Giardia lamblia: qHTS; Giardia lamblia trophozoite viability; activity change, % at 7.66 µM, hits read low; 340,000 compounds, 0.15% hits; in the data active means activity change below about -80%; inconclusive means between about -30% and that limit;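 further: parasites exposed to compound for two days anaerobically before the ATP read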
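Trophozoite viability was measured as ATP-dependent luminescence, read 15-30 min after reagent addition. Before that, parasites at 100 cells/well were exposed to compounds for 48 h, anaerobically, at 37 deg C.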
IL-1B inflam inh = qHTS for Inhibitors of Inflammasome Signaling: IL-1-beta AlphaLISA Primary Screen | THP-1 LPS/ATP IL-1B secretion, AlphaLISA, 16 h; active compounds read low | activity change, % at 57.5 µM | 360,000 compounds, 4.7% hits | AID 743279, 2014; in the data active means activity change below about -50%; inconclusive means mostly about -30% to -49%
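THP-1 cells pretreated 1 hr with compounds (up to 57.5 uM final), then stimulated with LPS (250 ng/mL final) plus ATP (1.25 mM final); secreted IL-1B measured by AlphaLISA after 16 hr, decreased signal indicating inhibition.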
DT40 TDP1 no CPT = qHTS for Inhibitors of human tyrosyl-DNA phosphodiesterase 1 (TDP1): qHTS in cells in absence of CPT | Potency, µM (doses to about 46.2 µM), most hits filed as inhibitors | AID 686978, 2013 | 420,000 compounds, 15% hits | DT40 Tdp1-/- hTDP1 cells, no CPT, ATP luminescence, 48 h; further: nearly all actives have a fitted effect of over 55% in size
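Camptothecin absent (DMSO only). Human TDP1-complemented DT40 knockout cells, 400 cells/well, 37 °C for minimum 48 hr; ATP measured via CellTiter-Glo, 30 min dark incubation, luminescence.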
DT40 TDP1 CPT = qHTS for Inhibitors of human tyrosyl-DNA phosphodiesterase 1 (TDP1): qHTS in cells in presence of CPT; 420,000 compounds, 12% hits; Potency, µM (top dose mostly 46.2 µM), hits mostly inhibitors; AID 686979, 2013; chicken DT40 Tdp1-/-;hTDP1 cells + 20 nM CPT, ATP luminescence, 48 h; further: nearly all actives have a fitted effect of over 55% in size
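Chicken DT40 Tdp1-/- cells complemented with human TDP1, 400 cells/well, exposed to compounds plus 20 nM camptothecin for at least 48 h at 37 C; viability read as ATP content by CellTiter-Glo luminescence.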
ELG1 repair inh = qHTS screen for small molecules that inhibit ELG1-dependent DNA repair in human embryonic kidney (HEK293T) cells expressing luciferase-tagged ELG1; HEK293T ELG1-luciferase reporter, luminescence, 16 h; DNA damage induced by 5-fluorouridine; Potency, µM (top dose mostly 46.1 µM), usual class: inhibitors; 330,000 compounds, 2.3% hits; AID 504467, 2011; further: nearly all actives have a fitted effect of over 55% in size
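Quantitative HTS, concentration-response format. 2,000 cells/well co-treated with 5-fluorouridine and compound, 16 hr in 5% CO2 at 37 °C; ONE-Glo luminescence read after 30 min.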
TDP1 block = qHTS Assay for Inhibitors of Tyrosyl-DNA Phosphodiesterase (TDP1) | recombinant TDP1, AlphaScreen DNA substrate cleavage | 350,000 compounds, 0.28% hits | AID 485290, 2010 | Tyrosyl-DNA phosphodiesterase 1 (Homo sapiens), Q9NUW8 | Potency, µM (top dose mostly 130 µM), usual class: inhibitors; further: nearly all actives have a fitted effect of over 40% in size
Target sequence (Q9NUW8 whole entry, looked up): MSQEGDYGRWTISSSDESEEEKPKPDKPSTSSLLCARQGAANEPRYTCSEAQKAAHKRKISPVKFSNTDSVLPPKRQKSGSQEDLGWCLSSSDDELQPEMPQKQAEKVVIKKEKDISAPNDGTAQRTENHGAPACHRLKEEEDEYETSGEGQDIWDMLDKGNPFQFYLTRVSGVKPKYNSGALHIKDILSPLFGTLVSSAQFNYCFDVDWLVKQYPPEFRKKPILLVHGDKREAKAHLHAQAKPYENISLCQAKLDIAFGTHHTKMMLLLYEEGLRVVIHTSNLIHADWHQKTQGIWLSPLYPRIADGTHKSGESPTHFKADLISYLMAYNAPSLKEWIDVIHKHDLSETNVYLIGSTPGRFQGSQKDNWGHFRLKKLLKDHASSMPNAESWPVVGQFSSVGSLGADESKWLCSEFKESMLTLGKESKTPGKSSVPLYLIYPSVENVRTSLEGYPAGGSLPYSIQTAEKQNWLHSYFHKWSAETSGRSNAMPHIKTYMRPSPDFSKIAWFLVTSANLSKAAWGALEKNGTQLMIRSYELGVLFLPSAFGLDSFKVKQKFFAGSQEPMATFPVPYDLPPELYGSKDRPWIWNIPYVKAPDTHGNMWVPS
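Here, a 5' biotin and 3' phosphotyrosine-FITC DNA oligonucleotide reports Tdp1 activity: intact substrate bridges AlphaScreen beads, while cleavage leaves a 3' phosphate and drops signal. All incubations at room temperature.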
A number is an active result; n = inactive; u = inconclusive; x = no result shown; [ ] = another dose, or the depositor's remark. Unless noted, the call rests on the fitted dose curve; in most records, active means well fitted curve in the direction sought with a large enough effect; inconclusive means small, poorly fitted or top-dose-only effect, or another doubt; inactive means no such curve, though single readings can be large; an effect the other way counts as inactive or inconclusive.

SMILES | Giardia kill | IL-1B inflam inh | DT40 TDP1 no CPT | DT40 TDP1 CPT | ELG1 repair inh | TDP1 block
COc1cccc(C(=O)NCC(=O)OCc2cc(=O)n3nc(C)sc3n2)c1 | x | x | n | n | x | n
COC1=CC(=O)OC(c2ccc(C#N)cc2)C1 (stereo not given) | x | n | n | n | x | x
COC(=O)c1c(NC(=O)CN(C)CC(=O)Nc2ccc(C)cc2)sc2c1CCC(C)C2 (stereo not given) | n | n | u | u | u | n
Cc1ccc(NC(=O)N2CCC(N3CCN(Cc4ccccc4)C(=O)C3=O)CC2)cc1Cl | x | x | 15µM | u | x | n
CCCCC[C@@H](C)N1C[C@@H](COCc2ccccc2)Oc2cc(N3CCC[C@H]3C(N)=O)ccc2S1(=O)=O | x | n | 16.4µM | u | x | x
COc1ccc(C(=O)N2CCC(c3nc4ccccc4s3)CC2)cc1Cl | x | x | 10µM | 26µM | x | n
O=C1CN(C(=O)c2cccc(Br)c2)c2ccccc2N1 | n | n | 12µM | 15µM | n | n
Cc1ccc(CNC(=O)CSc2nnc(CNC(=O)c3ccccc3)o2)cc1 | n | -73 | n | n | n | n
CCn1c(SCc2ccccc2)nnc1-c1cccs1 | n | n | 6.5µM | 18µM | n | n
CC(=O)N1CCc2cc(S(=O)(=O)CCC(=O)N3CCN(c4ccccc4F)CC3)ccc21 | n | n | n | u | n | n
CCNC(=S)N/N=C/c1cccc(C)c1 | n | n | u | u | u | n
CCn1c(CNC(=O)COc2ccc(C(C)C)cc2)nnc1SCC(=O)NC1CCCCC1C (stereo not given) | n | n | u | u | 16.4µM | n
COc1ccc(N2Cc3cccc(C(=O)Nc4cccc(F)c4)c3C2=O)cc1 | x | x | n | n | x | u
O[C@H]1C[C@H](c2ccccc2)N(Cc2cccs2)C[C@@H]1n1cc(-c2ccc(F)cc2)nn1 | x | -79 | 23µM | 23µM | x | x
C[C@@H]1CN([C@@H](C)CO)C(=O)c2cc(Br)cnc2O[C@@H]1CN(C)Cc1ccc(Oc2ccccc2)cc1 | x | -51.6 | 16.4µM | n | x | x
CCSc1nnc(NC(=O)C2CCN(S(=O)(=O)c3c(C)c(C)cc(C)c3C)CC2)s1 | x | x | x | x | n | n
CCOC(=O)C1(CC2CC2)CCN(Cc2ccc(C(=O)OC)cc2)CC1 | n | n | 23µM | u | n | n
COc1ccc2[nH]c(=O)c(CN(CCc3ccccc3)Cc3nnnn3CC3CCCO3)cc2c1 (stereo not given) | n | n | 29.1µM | 6.51µM | u | n
C[C@H](CO)N1C[C@H](C)[C@H](CN(C)C(=O)NC2CCCCC2)Oc2cc(-c3cccnc3)ccc2S1(=O)=O | x | n | u | u | x | x
CCOC(=O)N1CCN(C(=O)c2cnn(-c3cccc(C)c3)c2-n2cccc2)CC1 | x | x | u | u | x | n
Cc1ccc(Cn2nc(C)c(NC(=O)CSc3nc4c(c(C(F)(F)F)n3)CCc3ccccc3-4)c2C)cc1 | n | n | u | u | n | n
CSS(=O)(=O)c1cccc2cccnc12 | n | n | 5.8µM | 5.8µM | u | x
O=C(Nc1ccc(S(=O)(=O)N2CCOCC2)cc1)c1ccc([N+](=O)[O-])o1 | -83 | -100 | 2.6µM | 1µM | u | x
CCOC(=O)c1cnc2ccc(C(=O)OC)cc2c1NCCCN1CCOCC1 | n | -60 | u | u | n | x
Cc1nn(C)c(C)c1NS(=O)(=O)c1ccc(N2CCCC2=O)cc1 | n | -57 | 16µM | 18µM | u | n
SMILES | Giardia kill | IL-1B inflam inh | DT40 TDP1 no CPT | DT40 TDP1 CPT | ELG1 repair inh | TDP1 block
Cc1ccc(NC(=O)c2c(C)oc3nc(C)nc(N4CCCC4)c23)c(C)c1 | x | x | n | n | x | n
Cc1ccccc1NC(=O)CSc1cn(CC(=O)N(C(C)C)C(C)C)c2ccccc12 | x | x | 15µM | u | x | n
Cc1[nH]n(-c2ccccc2)c(=O)c1N=Nc1c(O)cc(S(=O)(=O)N(C)C)c2ccccc12 | n | n | 6.5µM | 6.5µM | 4.1µM | x
Cn1nc([N+](=O)[O-])nc1Sc1cccc2cccnc12 | u | n | 21µM | 6.5µM | u | n
CCC1CCCCN1CCCNC(=O)CS(=O)(=O)Cc1nc(-c2cccc(OC)c2)oc1C (stereo not given) | n | n | u | n | n | n
COc1ccc(CCNC(=O)c2ccc(CNS(=O)(=O)c3ccc(C(C)(C)C)cc3)cc2)cc1OC | n | n | u | u | n | n
CSC1=NC=C(C#N)C2=NC(c3c(Cl)cccc3Cl)NN12 (stereo not given) | x | n | u | u | x | x
Cc1cccc(Oc2nc3c(c(=O)n(C)c(=O)n3C)n2C)c1C | x | x | n | n | x | n
COc1ccc(C[C@H]2CN3C(=NC[C@@H]3C(C)C)N2CCNC(=O)c2ccc(C)c(Br)c2)cc1 | n | -63 | 8.2µM | 9.2µM | n | n
Clc1ccc(COn2c(-c3ccccc3)nc3ccccc32)cc1 | n | u | 23.1µM | u | n | n
O=C1CCC[C@@H]2CC(Nc3ccccc3)C[C@@H]3CCN1[C@H]23 (stereo not given in full) | x | x | n | u | x | x
CCCc1[nH]n(-c2nc3ccccc3s2)c(=O)c1C=NCCN1CCOCC1 | n | n | n | n | u | n
O=C(CN1C(=O)CSc2cc(S(=O)(=O)N3CCCCCC3)ccc21)NCCc1ccccc1 | n | -62 | u | u | n | n
CC(C)C[C@@H](CN)NC(=O)c1nc[nH]c1C(=O)N[C@@H](CC(C)C)C(=O)CNC[C@H](C)NC(=O)c1nc[nH]c1C(=O)N[C@@H](CC(=O)O)C(=O)O | n | n | n | n | x | x
COc1ccc(CN2Cc3ccccc3OC(c3ccccc3OC)C2)c(O)c1 (stereo not given) | x | x | u | n[9.04 µM] | x | x
CC(=O)c1ccc2cccc3c2c1N=CN3C | n | -59 | n | n | n | n
CC1=C(C(=O)N(C(C)C)C(C)C)CC(CC(=O)NC(c2ccccc2)c2ccccc2)C(=O)N1Cc1ccc(C(C)(C)C)cc1 (stereo not given) | x | -59 | u | u | x | x
CC(C)c1ccc(NS(=O)(=O)c2ccc3c(c2)oc(=O)n3C)cc1 | n | n | u | 18µM | n | x
CN(C)/N=C/c1c(O)ccc2ccccc12 | n | n | n | n | n | n
COc1cc(C2CC(=O)c3cnc(N4CCN(CCO)CC4)nc3C2)cc(OC)c1OC (stereo not given) | x | x | x | x | x | n
O=C(CCl)N1CCN(S(=O)(=O)Cc2ccccc2)CC1 | n | -100 | 4.6µM | 18µM | 9.2µM | n

From PubChem BioAssay
